In the library only some 1.7% were active in any assay of this set; here they are far more common.
CHT PAM: CHT positive allosteric modulators, primary screen, cell-based, membrane potential dye, choline EC20. 310,000 compounds, 0.49% hits. B-score at 10 µM. AID 488977, 2010. CHT-expressing cells; stronger effect = higher value; LV-AA mutant CHT in HEK293 cells. High affinity choline transporter 1 (Homo sapiens), Q9GZV3;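 active = initial fluorescence not abnormally high and integrated response B-score, plate-corrected, over 3 SD above library mean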
Target sequence (Q9GZV3 whole entry, looked up): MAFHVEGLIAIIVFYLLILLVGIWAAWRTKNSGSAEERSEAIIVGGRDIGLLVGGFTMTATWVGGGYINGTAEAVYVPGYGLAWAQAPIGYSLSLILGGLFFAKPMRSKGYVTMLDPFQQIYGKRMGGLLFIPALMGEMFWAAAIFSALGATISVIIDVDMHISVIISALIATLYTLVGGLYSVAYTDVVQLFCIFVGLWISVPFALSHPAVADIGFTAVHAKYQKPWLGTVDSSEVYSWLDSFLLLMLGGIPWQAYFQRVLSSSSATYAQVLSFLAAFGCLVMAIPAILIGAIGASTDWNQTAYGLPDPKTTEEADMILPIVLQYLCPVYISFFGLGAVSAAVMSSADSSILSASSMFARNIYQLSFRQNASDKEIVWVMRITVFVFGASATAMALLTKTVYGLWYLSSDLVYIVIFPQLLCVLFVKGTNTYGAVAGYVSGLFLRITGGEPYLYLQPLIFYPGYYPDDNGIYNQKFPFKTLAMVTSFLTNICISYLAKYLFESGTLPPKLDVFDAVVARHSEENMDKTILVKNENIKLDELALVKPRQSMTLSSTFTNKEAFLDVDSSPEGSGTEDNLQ
CHT block: inhibitors of human choline transporter CHT; High affinity choline transporter 1 (Homo sapiens), Q9GZV3; CHT-expressing cells, membrane potential dye, choline response; stronger effect = lower value; B-score at 10 µM; 310,000 compounds, 0.86% hits; AID 488975, 2010;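 active = B-score over 3 SD under the library average, and starting fluorescence ratio not unusually high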;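 note: choline stimulus applied at its EC90 after an EC20 pre-addition; B-score computed on integrated fluorescence ratio after choline addition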
TAG inh: inhibitors of triacylglycerol accumulation, primary screen, cell-based, uHTS, fluorescence, H9c2. inhibition, % at 12.5 µM. 230,000 compounds, 0.66% hits. H9c2 cells, Nile Red lipid (TAG) fluorescence; cells loaded with 200 µM oleic acid. AID 651582, 2012;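 active = pattern-corrected inhibition of lipid staining of at least 50% with the nuclear-stain viability signal not falling by more than 50%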
MIN6 prolif: inducers of MIN6 beta-cell proliferation, primary screen, ATP luminescence, uHTS. AID 2380, 2010. proliferation, % at 10 µM. 330,000 compounds, 0.29% hits. MIN6 cells proliferation, ATPlite luminescence, 48 h; cells starved in 0.2% serum; 100% = growth in 10% serum;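 active = compounds whose signal lies at least 3.5 SD above the mean of all wells on their plate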
CHT activ conf: CHT activators, confirmation, cell-based, membrane potential dye, duplicate; AID 504833, 2011; shares compounds with CHT PAM; CHT-expressing cells, membrane potential dye fluorescence (FDSS); % of choline EC20–EC90 response window; HEK293 expressing CHT LV-AA mutant; choline added at its EC20; 2,500 compounds, 91% hits; activation, % at 10 µM;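 active = primary screen active, with duplicate mean activation above negative control mean plus 3 SD, cut at about 11% in these data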
HEK293 MP dye: membrane potential response in parental HEK293 cells, counter-screen for CHT activator project, cell-based, membrane potential dye; shares compounds with CHT PAM; membrane potential dye fluorescence (FDSS); measured after EC20 choline addition; ratio readout change at 10 µM, hits read low; 2,500 compounds, 62% hits;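 active = duplicate-averaged ratio beyond 3 SD from buffer wells, up or down, though filed actives are nearly all decreases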
A number is an active result; ! = a repeat was not active.

Results for COc1ccc(C2=NC(C)(C)Cc3cc(OC)c(OC)cc32)cc1 ?
CHT PAM: 8.3; CHT block: inactive; MIN6 prolif: inactive; CHT activ conf: 67; HEK293 MP dye: -84

How did COc1ccc(-n2cc(CNC3CCN(C)CC3)c(-c3cccc(F)c3)n2)cc1 do in these assays?
CHT PAM: inactive; CHT block: inactive; TAG inh: inactive; MIN6 prolif: inactive

Results for Cc1ccccc1C1c2[nH]c3ccccc3c2CCN1Cc1cccn1-c1ncccn1 (centres undefined) ?
CHT PAM: 6.3; CHT block: inactive; TAG inh: inactive; MIN6 prolif: inactive; CHT activ conf: 27; HEK293 MP dye: inactive

How did CN(C)CC(CCCCC(CN(C)C)C(=O)c1ccccc1)C(=O)c1ccccc1 (centres undefined) do in these assays?
CHT PAM: 8.4; CHT block: inactive; TAG inh: inactive; MIN6 prolif: inactive; CHT activ conf: 29; HEK293 MP dye: inactive

Results for CC1(C(=O)Nc2cccc(NS(C)(=O)=O)c2)Cc2c(-c3cccc(C(N)=O)c3)ccnc2O1 (centres undefined) ?
TAG inh: inactive

What do the screens show for `Cc1cccc2c(=O)cc(C)n(Cc3ccccc3)c12`?
CHT PAM: inactive; CHT block: inactive; MIN6 prolif: inactive

Results for CN1CCN(c2nc3c(c(=O)[nH]c(=O)n3C)n2Cc2ccc(Cl)cc2)CC1 ?
CHT PAM: inactive; CHT block: inactive; TAG inh: inactive; MIN6 prolif: inactive

Results for O=S(=O)(/C=C/C=C/S(=O)(=O)c1ccccc1)c1ccccc1 ?
TAG inh: inactive

How did NC(=O)CN1CCN(CCN2C(=O)c3cccc4cccc(c34)C2=O)CC1 do in these assays?
CHT PAM: inactive; CHT block: inactive; MIN6 prolif: inactive; CHT activ conf: 43; HEK293 MP dye: -33

What do the screens show for `C[C@@H]1CC=C[C@H]2[C@H]1C(=O)N(Cc1ccccc1)[C@H]2c1cccc([N+](=O)[O-])c1`?
CHT PAM: 6.25; CHT block: inactive; TAG inh: inactive; MIN6 prolif: inactive; CHT activ conf: 26.2; HEK293 MP dye: inactive

Results for Cn1cc([C@@H]2C[C@H]3CN(Cc4cccc(Cl)c4)C(=O)[C@]34CCCN24)c(-c2ccccc2)n1 ?
CHT PAM: inactive; CHT block: inactive; TAG inh: inactive; MIN6 prolif: inactive; CHT activ conf: 19; HEK293 MP dye: inactive

How did COc1ccccc1CN(C(=O)c1ccco1)C(C(=O)NC1CCCC1)c1ccncc1 (centres undefined) do in these assays?
CHT PAM: inactive; CHT block: inactive; TAG inh: inactive; MIN6 prolif: inactive

What do the screens show for `COc1ccc(CN(C(=O)c2cccs2)c2ccccc2)cc1`?
CHT PAM: inactive; CHT block: inactive; TAG inh: inactive; MIN6 prolif: inactive

Results for N=C(N)c1ccc(/C=C/c2ccc(C(=N)N)cc2O)cc1 ?
CHT PAM: inactive; CHT block: inactive; TAG inh: inactive; MIN6 prolif: inactive

Results for CCC(CO)Oc1cc(NCc2ccc(C(F)(F)F)cc2)c2ncn(C(C)C)c2c1 (centres undefined) ?
TAG inh: inactive; MIN6 prolif: inactive

How did CC(C)CCNC(=S)Nc1ccc(Br)cc1 do in these assays?
CHT PAM: inactive; CHT block: inactive; MIN6 prolif: inactive

What do the screens show for `O=[N+]([O-])c1ccc(Cl)c(-c2ccc(/C=N/n3cnnc3)o2)c1`?
CHT PAM: inactive; CHT block: inactive; MIN6 prolif: inactive; CHT activ conf: 39; HEK293 MP dye: -51

Results for O=C(COC(=O)C1CCN(c2ccc(C(F)(F)F)cn2)CC1)NCc1ccccc1 ?
TAG inh: inactive; MIN6 prolif: inactive

How did Cc1cc(N2CCN(CC(O)C(F)(F)F)CC2)c2ccccc2n1 (centres undefined) do in these assays?
CHT PAM: inactive; CHT block: inactive; MIN6 prolif: inactive; CHT activ conf: 72.3; HEK293 MP dye: -72.1

Results for CCn1c(C)[n+](CCOCC[n+]2c(C)n(CC)c3cc(Cl)c(Cl)cc32)c2cc(Cl)c(Cl)cc21 ?
CHT PAM: 6.69; CHT block: inactive; MIN6 prolif: inactive; CHT activ conf: 30.9; HEK293 MP dye: -48.6

How did Cc1ccc(/C=N/n2c(C)nnc2C)cc1 do in these assays?
CHT PAM: inactive; CHT block: inactive; TAG inh: inactive; MIN6 prolif: inactive

How did Cc1ccc(OCc2nc(C#N)c(N3CCN(Cc4ccccc4)CC3)o2)cc1 do in these assays?
CHT PAM: 11; CHT block: inactive; TAG inh: inactive; MIN6 prolif: inactive; CHT activ conf: 33; HEK293 MP dye: inactive

How did COc1cc2c(cc1OC)-c1cc(OCCN3CCOCC3)nc(=O)n1CC2 do in these assays?
CHT PAM: 6.5; CHT block: inactive; TAG inh: inactive; MIN6 prolif: inactive; CHT activ conf: 55; HEK293 MP dye: -44

What do the screens show for `Cc1c(C)c2ccc(OCC(=O)NCCCn3ccnc3)c(C)c2oc1=O`?
CHT PAM: inactive; CHT block: inactive; MIN6 prolif: inactive

How did CC(C)(C)c1ccc(C(=O)N/N=C/c2ccccn2)cc1 do in these assays?
CHT PAM: inactive; CHT block: inactive; MIN6 prolif: inactive

Results for CC1(C(=O)NCc2cccs2)Cc2c(-c3ccccc3)ccnc2O1 (centres undefined) ?
TAG inh: inactive

How did CCOC(=O)c1ncccc1NC(=O)CC(=O)Nc1cccnc1C(=O)OCC do in these assays?
CHT PAM: inactive; CHT block: inactive; TAG inh: inactive; MIN6 prolif: inactive; CHT activ conf: 32; HEK293 MP dye: -36

Results for Cc1ccc(CN2CCSc3ccc(C(=O)NCc4cccnc4)cc32)cc1 ?
CHT PAM: 6.9; CHT block: inactive; TAG inh: inactive; MIN6 prolif: inactive; CHT activ conf: 29; HEK293 MP dye: inactive

What do the screens show for `Cc1ccc(Nc2nc(-c3c(C)nc4ncccn34)cs2)cc1`?
CHT PAM: 6.75; CHT block: inactive; MIN6 prolif: inactive; CHT activ conf: 28.8; HEK293 MP dye: inactive

How did COc1cc(-c2nnc(SCC(=O)/C(C#N)=C(\C)N)o2)cc(OC)c1OC do in these assays?
CHT PAM: inactive; CHT block: inactive; MIN6 prolif: inactive; CHT activ conf: inactive; HEK293 MP dye: -23

What do the screens show for `CC(C)(C)OC(=O)C[C@@H]1C/C=C\C[C@@H](CC(=O)N[C@H](CO)Cc2ccccc2)C(=O)N2CCC[C@H]2COC1=O`?
TAG inh: inactive; MIN6 prolif: inactive

How did COc1ccc(-c2nn(-c3ccccc3)cc2CNCCN2CCOC2=O)c(F)c1 do in these assays?
CHT PAM: inactive; CHT block: inactive; TAG inh: inactive; MIN6 prolif: inactive

Results for CCc1nc2ccc(C(=O)Nc3cccc(OC)c3)cn2c1N(CC)CCOC ?
TAG inh: inactive
